Screening data from PubChem BioAssay.
IMPase cell inh: membrane-permeable compound that blocks inositol monophosphatase; P97697; CHO-M1 cells, IP1 accumulation, HTRF TR-FRET ratio; inhibition (IP1 accumulation), % at 46.1 µM; 120,000 tested, under 10 active; AID 901; active means well fitted curve in the direction sought with a large enough effect in the signal ratio, not every such curve was filed as active; inconclusive means small, poorly fitted or top-dose-only effect, or a change in a side signal; inactive means no such curve, though single readings can be large or run the other way; the % refers to the signal ratio;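 further: cells stimulated with carbachol in lithium chloride buffer; higher means more IMPase inhibition seen as more IP1 and lower FRET ratio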
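Measured: the HTRF emission ratio (665/620 nm) plus the 620 nm donor channel, each fitted to the Hill equation to give AC50. Cells were CHO-M1 given compounds up to 46 uM and a 30 min carbachol stimulation at 37C.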
HPGD block: inhibitors of human 15-hydroxyprostaglandin dehydrogenase (HPGD); P15428; purified HPGD, NADH fluorescence kinetic, PGE2 substrate; Potency, µM, usual class: inhibitors; 150,000 compounds, 4.3% hits
Target sequence (P15428 whole entry, looked up): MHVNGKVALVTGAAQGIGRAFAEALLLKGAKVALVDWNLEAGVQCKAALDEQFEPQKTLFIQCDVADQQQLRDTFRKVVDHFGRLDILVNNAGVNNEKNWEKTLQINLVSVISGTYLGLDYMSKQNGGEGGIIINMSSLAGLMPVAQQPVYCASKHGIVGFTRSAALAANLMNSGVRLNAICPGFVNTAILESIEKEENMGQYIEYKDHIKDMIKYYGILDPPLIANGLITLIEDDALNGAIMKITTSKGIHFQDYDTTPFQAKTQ
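20 nM HPGD preincubated 15 min at room temperature with compound in 50 mM Tris-HCl pH 8, 0.01% Tween 20. Started with 1 mM NAD+ and 30 uM prostaglandin E2; NADH fluorescence (360/450 nm) read 5 times over 30-s intervals, last minus first.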
ALDH1A1 block: blocks purified human ALDH1A1 activity | Potency, µM (doses to about 75.3 µM), usual class: inhibitors | P00352 | AID 1030 | Purified ALDH1A1, NADH fluorescence, propionaldehyde substrate | 220,000 compounds, 7.3% hits
Numbers stand for hits; . = inactive; ? = inconclusive; / = no result shown. Sampled rows, rich in hits. Any-hit rate of the full collection: about 9%. Unless noted, the call rests on the fitted dose curve; in most records, active means well fitted inhibition curve with a large enough effect (not every such curve was filed as active); inconclusive means small, poorly fitted or top-dose-only effect, or another doubt; inactive means no such curve, though single readings can be large or run the other way.

SMILES	IMPase cell inh	HPGD block	ALDH1A1 block
N#CCCCSc1nnc(CSc2nc3ccccc3s2)n1-c1ccccc1	.	.	.
Cn1cc(C(=O)NCc2cccnc2)c(=O)c2cc(S(=O)(=O)N3CCCCCC3)ccc21	/	/	.
Cc1ccc(-c2nc3c(C)cccn3c2Nc2ccccc2C)s1	.	/	/
N#Cc1c(NC(=S)NC(=O)c2ccccc2)sc2c1CCC2	/	.	14.1µM
O=C1c2ccccc2-c2c1cccc2C(=O)N1CCN(C(=O)c2ccco2)CC1	.	.	15.8µM
Cc1cc(C)c(S(C)(=O)=O)c(Sc2ccc(Cl)cc2)n1	.	.	.
COc1ccccc1C(=O)O/N=C(/c1ccncc1)c1ccc([N+](=O)[O-])cc1	/	/	20µM
COC(=O)c1ccc(C2c3c(oc4cc(C)c(C)cc4c3=O)C(=O)N2c2ccccn2)cc1 (stereo not given)	.	/	/
CS(=O)(=O)N(CC(=O)N1CCN(c2ccccc2F)CC1)C1CCCCC1	.	.	7.9µM
COc1ccc(CNC(=O)C/C(C)=N/NC(=O)C23CC4CC(CC(C4)C2)C3)cc1	/	/	14µM
COC1=C(c2ccccc2)C(=O)c2ccccc2C1=O	/	.	?
COc1ccc(OC)c(-c2csc(NC(=O)CSc3ccc([N+](=O)[O-])cc3)n2)c1	/	.	?
CC(C)CNC(=O)/C=C/c1cccs1	.	?	.
Cc1ccc(C(=O)N/C(=C\c2ccc(-c3ccc([N+](=O)[O-])cc3)o2)C(=O)NC2CCS(=O)(=O)C2)cc1 (stereo not given)	.	.	.
COc1ccc(NC(=S)Nc2cccc3cnccc23)cc1	/	.	25µM
O=C(O)c1cc(=O)c2ccccc2[nH]1	.	.	.
O=C(O)CN1CCCCC1	/	/	.
CC(=O)NC1C2CN3CCN(C2)CC1(Cc1ccccc1)C3 (stereo not given)	/	.	.
COc1ccc(-c2nc3cnc(Nc4cccc(OC)c4)nc3n(C)c2=O)cc1	/	/	.
COc1ccc(NC(=O)CSC2=Nc3ccccc3C3=NC(CCC(=O)NCc4ccc(F)cc4)C(=O)N23)cc1Cl (stereo not given)	.	/	/
Cc1ccccc1-c1nc(S(=O)(=O)c2ccc(Br)cc2)c(NCc2cccnc2)o1	.	.	?
COc1ccc(CCNC(=O)CSc2ccc(Br)cc2)cc1OC	/	/	.
Cc1cnc(CNc2ccnc(-c3ccccc3Cl)n2)cn1	/	.	.
CCOC(=O)CCc1c(C)nc(SCCN2CCCC2)c(C#N)c1C	.	.	.
C=CCn1c(CSc2nc3ccccc3s2)n[nH]c1=S	.	17.8µM	11.2µM
SMILES	IMPase cell inh	HPGD block	ALDH1A1 block
O=c1oc2c(O)c(O)cc3c(=O)oc4c(O)c(O)cc1c4c23	?	0.89µM	.
C/C(=N\NC(=S)NC1CCCCC1)c1ccccc1	/	.	.
O=C(Oc1ccccc1O)c1cccc2ccccc12	/	/	.
O=c1c(-c2ccc(O)cc2)coc2cc(OC3OC(CO)C(O)C(O)C3O)ccc12 (stereo not given)	/	.	.
O=C(NC1CCCCC1)C(c1ccc2ncccc2c1)N(Cc1ccc2c(c1)OCO2)C(=O)c1ccc2c(c1)OCCO2 (stereo not given)	/	.	28.2µM
O=C(O)CCCC[C@H]1CCSS1	.	/	/
CCCCCCC(=O)OCC(=O)c1ccc2c(c1)NC(=O)CO2	/	/	3.5µM
CN(Cc1ccccc1)C(=O)CCCn1c(=O)[nH]c2cc(Cl)ccc2c1=O	.	25µM	.
O=C(N/N=C/c1ccc(OC(=O)c2ccccc2)c([N+](=O)[O-])c1)c1ccc(O)cc1	/	.	.
COCCNC(=O)CSc1nc2cc3c(cc2c(=O)n1CCCC(=O)NCCc1ccc(OC)c(OC)c1)OCO3	/	/	.
CN(C)c1ncnc2c1NC1=C(S2)C(=NCCCC(=O)O)CC(C)(C)C1	?	.	?
O=C(/C=C(\c1ccc(Cl)cc1)n1cncn1)c1ccc(Cl)cc1	.	.	2.24µM
COc1ccc(N=C2CCS(=O)(=O)c3sccc32)cc1	/	/	10µM
CCNC(=O)c1c(NC(=O)COc2ccc(F)cc2)sc2c1CCCC2	.	/	/
CN(C)CCN1C(=O)C(O)=C(C(=O)c2cc3ccccc3o2)C1c1cccc(Br)c1 (stereo not given)	?	.	.
CCCCC1=NN(C(=O)c2cccnc2)C(O)(C(F)(F)F)C1 (stereo not given)	/	/	.
O=C(/C=C/c1ccccc1)NC(=S)NNC(=O)c1cccnc1	.	.	.
COc1ccccc1OCCCN1C(=O)C(=O)c2cccc(C)c21	/	/	.
O=C(c1ccc2nc(-c3ccco3)c(-c3ccco3)nc2c1)N1CCN(c2ccccc2)CC1	.	?	8.9µM
O=C1C2C3C=CC(C4CC34)C2C(=O)N1/N=C/c1ccc(-c2cccc([N+](=O)[O-])c2)o1 (stereo not given)	/	13µM	14µM
COc1cc(OC)c2c(c1)OC(c1ccccc1)CC2=O (stereo not given)	.	?	?
